For assay [1], the target named is T1, Aspartate--tRNA(Asp/Asn) ligase (Mycobacterium tuberculosis (strain ATCC 25618 / H37Rv)) (UniProt P9WFW3). Also: in the data most compounds retested in dose-response had high values.
T1 sequence (whole entry): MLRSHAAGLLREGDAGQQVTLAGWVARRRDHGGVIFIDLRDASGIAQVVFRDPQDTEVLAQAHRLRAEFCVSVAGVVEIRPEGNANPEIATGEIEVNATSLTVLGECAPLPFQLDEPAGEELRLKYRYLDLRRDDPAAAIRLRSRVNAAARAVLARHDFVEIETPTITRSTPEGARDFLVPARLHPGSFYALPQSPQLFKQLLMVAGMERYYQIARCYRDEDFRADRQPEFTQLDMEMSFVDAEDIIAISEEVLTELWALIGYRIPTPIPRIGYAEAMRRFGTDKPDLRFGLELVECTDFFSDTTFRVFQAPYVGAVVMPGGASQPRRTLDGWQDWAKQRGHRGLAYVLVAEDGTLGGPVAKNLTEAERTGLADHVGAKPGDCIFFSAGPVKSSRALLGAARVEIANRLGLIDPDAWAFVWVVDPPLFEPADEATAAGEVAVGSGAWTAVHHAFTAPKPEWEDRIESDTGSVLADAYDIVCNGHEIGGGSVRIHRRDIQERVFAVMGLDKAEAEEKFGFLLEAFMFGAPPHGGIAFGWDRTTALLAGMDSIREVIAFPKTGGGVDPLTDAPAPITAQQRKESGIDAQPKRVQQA
Briefly: Assay for Asp RNA synthetase-1 from Mycobacterium tuberculosis. The format is functional. More on the design: scale not given: direction of the effect not stated beside the values. As to conditions: 30 µM.

In assay [2] the target is Shiga toxin 2 (Escherichia coli O157:H7) (UniProt P09385+P09386). Briefly: E. coli 0.157:H7 Shiga Toxin SOP - stx2 screening assay. The format is functional. More on the design: scale not given: direction of the effect not stated beside the values. As to conditions: 30 µM.

`CC(C)N1CCCC(CCCc2ccccn2)(C(=O)O)C1` (configuration not stated): the Percent Effect is 1.98% in assay [1] and 9.97% in assay [2].

Consider `COc1cc(CN2CCN(c3cccc(OC)c3)C(=O)C2)cc(OC)c1`, for which the Percent Effect in assay [1] was -1.98%; in assay [2], -8.17%.

Take `Cn1cc(C2COC3(CCN(C(=O)Cn4cccn4)CC3)C2)cn1` (configuration not stated): the Percent Effect in assay [1] was 8.57%; in assay [2], -7.73%.

As for `COc1ccc(CN2C[C@H]3CN(c4ccsc4)C(=O)[C@H]3C2)cc1`, the Percent Effect was 4.05% in assay [1] and -26.4% in assay [2].

Take `Cc1ccc(CN2CCC(c3nnc(CN4CCCCC4)n3C)CC2)o1`: the Percent Effect in assay [1] is -1.53%; in assay [2], -7.9%.

In the case of `CCNC(=O)c1nnn(Cc2ccccc2)c1OC`, the Percent Effect is 0.29% in assay [1] and -14.9% in assay [2].

In the case of `CC(=O)N1CCCN(C(=O)NCCc2ccc(Cl)s2)CC1`, the Percent Effect in assay [1] was -3.04%; in assay [2], -19.8%.

For the molecule `Cc1nc(C)n(CC2CCCN2Cc2nc(-c3cccs3)no2)n1` (configuration not stated), the Percent Effect in assay [1] is -2.77%; in assay [2], 29.7%.

In the case of `COC(=O)CN1CC(c2nc(Cc3ccccc3)no2)C1`, the Percent Effect in assay [1] is -4.57%; in assay [2], -14.5%.

For `O=C(NCCC(=O)N1CCCC1)c1nn(-c2ccccc2F)cc1O`, the Percent Effect in assay [1] is -3.29%; in assay [2] it was -59.6%.

On to `CC(Cn1cccn1)NC(=O)NCCc1ccc(Cl)s1` (configuration not stated), for which the values for the Percent Effect in assay [1] and in assay [2] were 4.37% and -19.2%, respectively.

In the case of `CCC1c2ccsc2CCN1C(=O)NCc1ccccn1` (configuration not stated), the values for the Percent Effect in assay [1] and in assay [2] were -0.144% and -4.32%, respectively.

As to `CCCN(C(=O)c1ccccn1)c1nc2c(s1)CCc1c-2cnn1C`, the figures for the Percent Effect in assay [1] and in assay [2] were 55.9% and -72.4%, respectively.

Regarding `CN(Cc1ccc(Cl)s1)C(=O)c1cccc(OCC(N)=O)c1`, the Percent Effect is -2.2% in assay [1] and 0.368% in assay [2].

As to `CN(C)CC1CSCCCN1C(=O)c1ccc(C(C)(C)C)cc1` (configuration not stated), the Percent Effect in assay [1] was -2.32%; in assay [2], 10.3%.

Regarding `COc1ccc(C2=CCN(C(=O)C3CCCN(C(N)=O)C3)CC2)cc1` (configuration not stated), the Percent Effect in assay [1] is 1.94%; in assay [2], 26.5%.

As for `COc1cn(-c2ccccc2)nc1C(=O)NCCCN1CCCC(C)C1` (configuration not stated), the Percent Effect is -1.18% in assay [1] and 7% in assay [2].

As for `O=C(NCC1CCOC1)c1ccc(OCC(F)(F)F)nc1` (configuration not stated), the Percent Effect in assay [1] is -2.12%; in assay [2], -17.6%.

Regarding `O=C(c1cnn2c1OCCC2)N1CCN(C/C=C/c2ccccc2)CC1`, the Percent Effect in assay [1] is 3.28%; in assay [2] it was -6.18%.

Consider `Fc1ccccc1-c1noc2c1CN(CC1CC1)CC2`, for which the Percent Effect is -1.29% in assay [1] and -8.88% in assay [2].

With `Cc1noc(C)c1CN1CCN(CC2CC2)c2ncccc2C1`, the Percent Effect worked out at 2.1% in assay [1] and 0.649% in assay [2].

As for `Cc1cc(N2CCC(N(C)C(=O)Nc3ccccc3)CC2)nc(C)n1`, the results for the Percent Effect in assay [1] and in assay [2] were 7.13% and -20.7%, respectively.

In the case of `COc1cc(C(=O)N2CCCS2(=O)=O)cc(Cl)c1OC`, the Percent Effect in assay [1] was -11.2%; in assay [2], -4.54%.

Take `CCc1cc(C)c(C(=O)N2CCCC2CC(=O)c2cnn(C)c2)o1` (configuration not stated): the Percent Effect was -2.02% in assay [1] and 19.9% in assay [2].

As for `COc1ccc(-n2nnc(C(=O)NC(C)C)c2C2CC2)cc1`, the Percent Effect in assay [1] is -4.62%; in assay [2], 10.4%.

Regarding `COCCN1CCc2cc(C(=O)N(C)C)c(NCC3CC3)nc2CC1`, the Percent Effect in assay [1] amounted to 0.183%; in assay [2], 0.232%.

`CC(C)c1ccc(C(C)NC(=O)N2CCC(n3cncn3)CC2)cc1` (configuration not stated): the Percent Effect in assay [1] is -0.885%; in assay [2], 3.93%.

Turning to `Cc1ccccc1OCCC(=O)N1CCCC(n2cncn2)C1` (configuration not stated), the Percent Effect in assay [1] was -3.32%; in assay [2] it was 2.85%.

On to `Cc1cc(C[S+]([O-])CC(=O)NCc2cccs2)no1` (configuration not stated), for which the Percent Effect in assay [1] is -0.395%; in assay [2] it was 9.34%.

On to `c1ccc(OCC2CC3(CCN(Cc4ccncc4)CC3)CO2)nc1` (configuration not stated), for which the Percent Effect in assay [1] is 1.19%; in assay [2], -30.5%.

For `Cc1cccc(-n2cc(C(=O)N3CCn4c(C)nnc4C3)nn2)c1`, the Percent Effect is -2.42% in assay [1] and -92.9% in assay [2].

Turning to `COCc1cc(O)nc(C2CCCN(Cc3cc(OC)ccc3F)C2)n1` (configuration not stated), the Percent Effect in assay [1] turned out to be 1.71%; in assay [2], 17.7%.

In the case of `O=C(Cc1ccccc1F)N1CCN(C(=O)c2ccoc2)CC1`, the Percent Effect in assay [1] is 5.87%; in assay [2], -6.64%.

As to `O=C(Nc1ccc(F)c(Br)c1)N1CCCC1`, the Percent Effect in assay [1] was 4.74%; in assay [2], -23.1%.

Turning to `Cn1cccc1C(=O)Nc1cc(F)ccc1OCC1CCCO1` (configuration not stated), the results for the Percent Effect in assay [1] and in assay [2] were -6.53% and 22%, respectively.

Take `O=S(=O)(c1ccccc1)N1CCC2(CCCN2CC2CCCC2)C1` (configuration not stated): the Percent Effect is -2.77% in assay [1] and 9.27% in assay [2].

As to `Cc1nc[nH]c1CN(C)CC1CCCN(CCc2ccc(Cl)cc2)C1` (configuration not stated), the Percent Effect in assay [1] was 4.6%; in assay [2] it was -62.7%.

Take `COc1cc(N2C[C@@H]3COC[C@]3(COCc3cccc(C)n3)C2)ncn1`: the Percent Effect is -0.107% in assay [1] and -2.46% in assay [2].

As for `O=C(NCc1ccco1)[C@H]1C[C@H]2OCC[C@H]2N(C(=O)c2ccncc2)C1`, the Percent Effect came to 4.89% in assay [1] and 8.77% in assay [2].

In the case of `CN(Cc1ccco1)C[C@H]1OC[C@@H]2CCN(Cc3cccs3)C[C@@H]21`, the Percent Effect was 3.35% in assay [1] and -17.4% in assay [2].

In the case of `Cc1nc(C)n(CC2CCCN(CCc3ccccn3)C2)n1` (configuration not stated), the Percent Effect in assay [1] is -0.8%; in assay [2], -46.3%.

For `NC(=O)C1CCC(NC(=O)COc2ccc(Cl)c(Cl)c2)CC1` (configuration not stated), the Percent Effect is 3.91% in assay [1] and -29.1% in assay [2].

Turning to `CCS(=O)(=O)N1CCCc2ccc(NC(=O)Cc3ccc(F)cc3)cc21`, the Percent Effect stood at 3.34% in assay [1] and 7.51% in assay [2].

With `CC(C)n1ccnc1C1CCN(C(=O)C2COc3ccccc3O2)CC1` (configuration not stated), the Percent Effect in assay [1] was -1.53%; in assay [2], 13.2%.

As to `Cc1nc(C)n(C2CCCN(C(=O)c3ccc4c(c3)COC4)C2)n1` (configuration not stated), the Percent Effect in assay [1] is 0.699%; in assay [2] it was -16.5%.

With `CCc1cnc(CN(C(C)=O)C2CCN(CCS(C)(=O)=O)C2)o1` (configuration not stated), the Percent Effect is -3.9% in assay [1] and -0.798% in assay [2].

`CCc1ncc2c(n1)CN(CC(=O)Nc1ccc(Cl)cn1)CC2`: the Percent Effect was 0.367% in assay [1] and -9.49% in assay [2].

As for `O=C(Nc1cc(F)ccc1OCC1CCCO1)c1ccccn1` (configuration not stated), the Percent Effect turned out to be 2.54% in assay [1] and 37.1% in assay [2].

Consider `COc1ccc(OC)c(CCNC(=O)NC(C)Cn2ccnc2)c1` (configuration not stated), for which the results for the Percent Effect in assay [1] and in assay [2] were -6.68% and 31%, respectively.

On to `Cc1nc(Nc2ncccn2)cc(C2CCCN2C2CCOCC2)n1` (configuration not stated), for which the Percent Effect in assay [1] was 2.13%; in assay [2], -0.835%.

In the case of `Cc1csc(C2CCCN(C(=O)c3cc(Cl)c[nH]3)C2)n1` (configuration not stated), the Percent Effect in assay [1] is -3.61%; in assay [2] it was 29.7%.

Source of the values: ChEMBL document CHEMBL3988442, “University of Dundee, Small-Polar-MMV Screening Library” (2021).
